Assay results: PubChem BioAssay (NCATS)
Results filed as inconclusive are left out. A number with no mark means an inactive call. Activity calls are given as the source filed them. Unless noted, calls follow the shape of the full dose curve.

Key:
[1] = Cell Viability - BJ (AID 421); details: BJ fibroblast viability, qHTS;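 also: potency is read from the fitted curve at half-maximal effect; cells exposed to compound for 40 hours at 37 °C before readout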
Outline: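 Quantitative HTS: ATP depletion in BJ cells after 40 hr compound exposure in complete culture medium, detected with CellTiter-Glo; AC50 from standard Hill fits.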

[2] = Cell Viability - Jurkat (AID 426;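 active = dose-dependent loss of cell ATP signal giving a full or clear fitted curve, ranked by lower potency value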; also: potency is read from the fitted curve at half-maximal effect); details: qHTS
Outline: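 Jurkat (clone E6-1, human T-cell leukemia) cells, 5000/well in complete medium, were exposed to compound for 40 hr at 37 °C. Viability was read as intracellular ATP by CellTiter-Glo luminescence; AC50 came from Hill fits of concentration-response data.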

[3] = Cell Viability - Hek293 (AID 427;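 active = compounds whose dose-response curve shows a full or clear partial loss of cell viability, called from curve shape rather than a numeric limit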;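 also: potency is read from the fitted curve at half-maximal effect; cells exposed to compound for 40 hours at 37 °C before reading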); details: qHTS
Outline: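 AC50 values derive from Hill-modelled concentration-response of ATP-based luminescence, normalized between DMSO-only and 100 uM tamoxifen controls. Cells were exposed in complete culture medium for 40 hr at 37 °C before detection.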

[4] = Cell Viability - MRC5 (AID 434); details: MRC5 lung fibroblast viability, qHTS;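 also: potency is read from the fitted curve at half-maximal effect; potency reflects cytotoxicity seen as loss of intracellular ATP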
Outline: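 MRC5 normal human lung fibroblasts, 1500 cells/well, exposed to compound for 40 hr at 37 C. Cellular ATP was read by CellTiter-Glo luminescence; data normalized to DMSO and 100 uM tamoxifen, with AC50 from Hill fits.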

[5] = molecular target: Mitogen-activated protein kinase 10 (Mus musculus) (UniProt Q61831); test: JNK3 AlphaScreen Assay (AID 530; active = well fitted curve in either direction with a large enough effect, not every such curve was filed as active;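 also: kinase came from lysate of stimulated human HepG2 cells; signal reports phosphorylation of biotinylated GST-cJun 1-79 at Ser73 with 10 µM ATP; % is scaled to controls: 0 for no effect and ±100 for the full control effect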); details: JNK3 lysate, c-Jun phosphorylation; series mostly up to 57.1 µM
Outline: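 qHTS format: compounds tested as titrations against IL-1beta/TNF-alpha-activated HepG2 lysate JNK3 with biotin-GST-cJun substrate and 10 uM ATP at room temperature. Loss of anti-phospho-cJun AlphaScreen signal indicates inhibition.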

[6] = Cell Viability - N2a (AID 540; active = well fitted curve in the direction sought with a large enough effect; an effect the other way counts as inactive or inconclusive;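 also: plate controls were DMSO alone for no effect and tamoxifen control for full effect; nearly all actives have a fitted effect of over 45% in size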); details: N2a mouse neuroblastoma cell viability; activity change, negative = cytotoxicity: at 92.2 µM (top of the series)
Outline: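 Mouse neuroblastoma N2a cells (1500/well) were preincubated 5 hr at 37 °C, then exposed to compounds for 40 hr at 37 °C in complete medium. Viability was read as intracellular ATP by CellTiter-Glo luminescence; AC50 from Hill fits.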

[7] = Cell Viability - NIH 3T3 (AID 541; active = well fitted curve in the direction sought with a large enough effect; an effect the other way counts as inactive or inconclusive; also: nearly all actives have a fitted effect of over 25% in size; also: potency is read from the fitted curve at half-maximal effect;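 as to activity change, negative = cytotoxicity: plate controls were DMSO alone for no effect and tamoxifen positive control for full effect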); details: NIH 3T3 cell viability, qHTS; activity change, negative = cytotoxicity: at 92.2 µM (top of the series)
Outline: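 NIH 3T3 mouse embryo fibroblasts (1000 cells/well) were plated in complete medium and treated with compound for 40 hr at 37 °C. Viability was read as intracellular ATP by CellTiter-Glo luminescence; AC50 values came from Hill-equation fits of concentration-response data.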

[8] = Cell Viability - HUV-EC-C (AID 542; active = well fitted curve in the direction sought with a large enough effect; an effect the other way counts as inactive or inconclusive; also: % is scaled to controls: 0 for no effect and ±100 for the full control effect; nearly all actives have a fitted effect of over 35% in size); details: HUV-EC-C endothelial cell viability, qHTS; series mostly up to 92.2 µM
Outline: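 HUV-EC-C normal human vascular endothelial cells, 1000 cells/well, pre-incubated 5 hr at 37 °C, then exposed to compounds for 40 hr at 37 °C in complete medium. Viability measured as intracellular ATP by CellTiter-Glo luminescence; AC50 from Hill fits.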

[9] = Cell Viability - SK-N-SH (AID 435); details: SK-N-SH neuroblastoma cell viability qHTS;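 also: potency is read from the fitted curve at half-maximal effect; compound exposure lasted 40 h at 37 °C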
Outline: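 SK-N-SH human neuroblastoma cells (1500/well) were exposed to compounds in complete medium for 40 h at 37 °C, and intracellular ATP was then measured by CellTiter-Glo luminescence. AC50 was taken from Hill fits, normalized to DMSO and 100 uM tamoxifen.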

[10] = Cell Viability - HepG2 (AID 433); details: qHTS;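 also: potency is read from the fitted curve at half-maximal effect; potency for ATP loss meaning cytotoxicity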
Outline: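 HepG2 hepatocellular carcinoma cells (1500/well) were treated with compounds for 40 h at 37 °C in complete medium; intracellular ATP was read by CellTiter-Glo luminescence. Data were normalized to DMSO and 100 uM tamoxifen, and AC50 came from Hill fits.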

O=C1C=CCCC1
Potency [1]: > 92 µM
Potency [2]: > 92 µM
Potency [3]: > 92 µM
Potency [4]: > 92 µM
outcome [5]: inactive
activity change, negative = cytotoxicity [6]: 3.2%
Potency [7]: inactive
Potency [8]: inactive

CC(C)CO
Potency [1]: > 92 µM
Potency [2]: > 92 µM
Potency [3]: > 92 µM
Potency [4]: > 92 µM
Potency [9]: > 92 µM
outcome [5]: inactive
activity change, negative = cytotoxicity [6]: 3.29%
Potency [8]: inactive

Cc1ccco1
Potency [1]: > 92 µM
Potency [2]: > 92 µM
Potency [3]: > 92 µM
Potency [4]: > 92 µM
outcome [5]: inactive
activity change, negative = cytotoxicity [6]: 0.379%
Potency [7]: inactive

COc1ccccc1[N+](=O)[O-]
Potency [1]: > 92 µM
Potency [2]: > 92 µM
Potency [3]: > 92 µM
Potency [4]: > 92 µM
Potency [9]: > 92 µM
outcome [5]: inactive
activity change, negative = cytotoxicity [6]: -25.3%
Potency [7]: inactive
Potency [8]: inactive

CN(C)CCCNCCCN
Potency [1]: > 92 µM
Potency [2]: > 92 µM
Potency [3]: > 92 µM
Potency [10]: > 92 µM
outcome [5]: inactive
activity change, negative = cytotoxicity [6]: 1.31%
Potency [7]: 12.6 µM (active)

Cc1ccc(C)o1
Potency [1]: > 92 µM
Potency [2]: > 92 µM
Potency [3]: > 92 µM
Potency [4]: > 92 µM
Potency [9]: > 92 µM
outcome [5]: inactive
activity change, negative = cytotoxicity [6]: -9.8%
Potency [7]: inactive
Potency [8]: inactive

CNc1ccccc1
Potency [1]: > 92 µM
Potency [2]: > 92 µM
Potency [3]: > 92 µM
Potency [4]: > 92 µM
Potency [9]: > 92 µM
outcome [5]: inactive
Potency [8]: inactive

CC(O)COC(C)(C)C (stereo unspecified)
Potency [1]: > 92 µM
Potency [2]: > 92 µM
Potency [3]: > 92 µM
Potency [4]: > 92 µM
Potency [9]: > 92 µM
outcome [5]: inactive
activity change, negative = cytotoxicity [6]: 1.08%
Potency [7]: inactive
Potency [8]: inactive

COc1ccc(OC)cc1
Potency [1]: > 92 µM
Potency [2]: > 92 µM
Potency [3]: > 92 µM
Potency [4]: > 92 µM
Potency [9]: > 92 µM
outcome [5]: inactive
activity change, negative = cytotoxicity [6]: 0.243%
Potency [7]: inactive
Potency [8]: inactive

CCOCCO
Potency [1]: > 92 µM
Potency [2]: > 92 µM
Potency [3]: > 92 µM
Potency [4]: > 92 µM
Potency [9]: > 92 µM
outcome [5]: inactive
activity change, negative = cytotoxicity [6]: -17.9%
Potency [7]: inactive
Potency [8]: inactive

OC1CCCC1
Potency [1]: > 92 µM
Potency [2]: > 92 µM
Potency [3]: > 92 µM
Potency [9]: > 92 µM
outcome [5]: inactive
activity change, negative = cytotoxicity [6]: -9.14%
Potency [7]: inactive
Potency [8]: inactive

ON=C1CCCCC1
Potency [1]: > 92 µM
Potency [2]: > 92 µM
Potency [3]: > 92 µM
Potency [4]: > 92 µM
Potency [9]: > 92 µM
outcome [5]: inactive
activity change, negative = cytotoxicity [6]: 0.317%
Potency [7]: inactive
Potency [8]: inactive

O=Cc1cccc(Br)c1
Potency [1]: > 92 µM
Potency [2]: > 92 µM
Potency [3]: > 92 µM
Potency [4]: > 92 µM
Potency [9]: > 92 µM
outcome [5]: inactive
activity change, negative = cytotoxicity [6]: 0.0642%
Potency [8]: inactive

Cc1ccc(Br)cc1
Potency [1]: > 92 µM
Potency [2]: > 92 µM
Potency [3]: > 92 µM
Potency [4]: > 92 µM
Potency [9]: > 92 µM
outcome [5]: inactive
activity change, negative = cytotoxicity [6]: 6.22%
Potency [7]: inactive
Potency [8]: inactive

NC=O
Potency [1]: > 92 µM
Potency [2]: > 92 µM
Potency [3]: > 92 µM
Potency [4]: > 92 µM
Potency [9]: > 92 µM
outcome [5]: inactive
activity change, negative = cytotoxicity [6]: 1.82%
Potency [7]: inactive
Potency [8]: inactive

Cc1ccc(S(=O)(=O)NC2CCCCC2)cc1
Potency [1]: > 92 µM
Potency [2]: > 92 µM
Potency [3]: > 92 µM
Potency [4]: > 92 µM
Potency [9]: > 92 µM
outcome [5]: inactive
Potency [7]: inactive
Potency [8]: inactive

ClCCl
Potency [1]: > 92 µM
Potency [3]: > 92 µM
Potency [10]: > 92 µM
Potency [4]: > 92 µM
Potency [9]: > 92 µM
outcome [5]: inactive
activity change, negative = cytotoxicity [6]: -5.52%
Potency [7]: inactive
Potency [8]: inactive

NC(=O)c1cccc([N+](=O)[O-])c1
Potency [1]: > 92 µM
Potency [3]: > 92 µM
Potency [10]: > 92 µM
Potency [4]: > 92 µM
Potency [9]: > 92 µM
outcome [5]: inactive
activity change, negative = cytotoxicity [6]: -1.6%
Potency [7]: inactive
Potency [8]: inactive
